Data taken from PubChem BioAssay.
Values without a mark were called inactive. For some assays here: Entries with a potency or affinity are not part of this list. The source made the active and inactive calls. Unless noted, the rule behind the calls is not given here.

Legend:
[1] = antimalarial activity against Dd2 strain (AID 2302;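 active = growth inhibition above 50% at the single 2 µM test dose, taken to imply half-maximal potency below 2 µM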;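 note: 0% = DMSO untreated growth and 100% = chloroquine plus artemisinin killed control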); conditions: P. falciparum Dd2 in RBCs, LDH growth readout, 72 h; at 2 µM; active compounds read high
[2] = human hepatoma cell viability loss – ATP luminescence, cytotoxicity control for P. falciparum antimalarial project, primary screen (AID 2303;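 active = inhibition above 50%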;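 note: 0% = DMSO wells and 100% = digitonin-killed cells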); conditions: HepG2 viability, 24-48 h, at 10 µM, active compounds read high
[3] = molecular target: L-lactate dehydrogenase (Plasmodium falciparum (isolate CDC / Honduras)) (UniProt Q27743); test: PfLDH activity inhibition – cell lysate, 3D7 strain, counter-screen for P. falciparum growth inhibition project (AID 2304);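 note: 0% = vehicle and 100% = reference inhibitor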; conditions: P. falciparum 3D7 crude extract, LDH APAD/NBT absorbance; at 2 µM; active compounds read high
[4] = inhibition of 3D7 malaria parasite growth – strain 3D7 (AID 2306);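 note: 0% = DMSO wells and 100% = chloroquine plus artemisinin control wells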; conditions: P. falciparum 3D7 erythrocytic growth, LDH absorbance, 72 h; at 2 µM; active compounds read high
[5] = molecular target: Calcium-dependent protein kinase 1 (Plasmodium falciparum (isolate 3D7)) (UniProt P62344); test: PfCDPK1 kinase inhibitors, biochemical, TCAMS library (AID 1159585; cut-off not given, nearly all actives have IC50 up to about 0.98 µM;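 note: inhibitors leave more ATP so luminescence rises with inhibition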); conditions: recombinant PfCDPK1, Kinase-Glo ATP depletion luminescence
[6] = molecular target: Plasmodium falciparum protein kinase 6 (PK6, PF3D7_1337100) (UniProt Q8IDW1); test: PfPK6 kinase inhibitors, biochemical, TCAMS library (AID 1159586); conditions: recombinant PfPK6, Kinase-Glo ATP depletion luminescence
[7] = molecular target: Protein kinase 7 (PK7), Plasmodium falciparum 3D7 (PF3D7_0213400) (UniProt Q7YTF7); test: inhibition of Plasmodium PK7 catalytic activity – biochemical, TCAMS antimalarial set, Kinase-Glo luminescence (AID 1159587); conditions: recombinant PfPK7, Kinase-Glo ATP depletion luminescence
[8] = molecular target: Calcium-dependent protein kinase 4 (Plasmodium falciparum (isolate 3D7)) (UniProt Q8IBS5); test: PfCDPK4 kinase inhibitors, biochemical, TCAMS library (AID 1159588; cut-off not given, nearly all actives have IC50 up to about 0.91 µM); conditions: recombinant PfCDPK4, Kinase-Glo ATP depletion luminescence
Calcium-dependent protein kinase 4 (Plasmodium falciparum (isolate 3D7)), sequence (Q8IBS5 whole entry, looked up): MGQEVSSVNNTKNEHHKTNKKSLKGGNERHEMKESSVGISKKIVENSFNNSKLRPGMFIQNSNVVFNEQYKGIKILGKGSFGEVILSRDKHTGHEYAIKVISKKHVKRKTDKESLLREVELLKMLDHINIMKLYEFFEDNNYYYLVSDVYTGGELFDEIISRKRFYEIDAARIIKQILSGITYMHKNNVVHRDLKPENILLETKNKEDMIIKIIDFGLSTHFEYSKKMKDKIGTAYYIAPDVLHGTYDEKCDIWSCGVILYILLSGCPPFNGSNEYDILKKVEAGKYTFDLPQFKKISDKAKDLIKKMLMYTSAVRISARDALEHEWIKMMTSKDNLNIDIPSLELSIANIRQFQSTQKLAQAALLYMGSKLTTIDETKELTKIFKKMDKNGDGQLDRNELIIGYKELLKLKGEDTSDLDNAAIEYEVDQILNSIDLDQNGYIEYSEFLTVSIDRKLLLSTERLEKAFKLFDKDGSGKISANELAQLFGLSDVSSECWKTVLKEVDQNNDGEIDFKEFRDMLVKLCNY

Protein kinase 7 (PK7), Plasmodium falciparum 3D7 (PF3D7_0213400), sequence (Q7YTF7 1-343): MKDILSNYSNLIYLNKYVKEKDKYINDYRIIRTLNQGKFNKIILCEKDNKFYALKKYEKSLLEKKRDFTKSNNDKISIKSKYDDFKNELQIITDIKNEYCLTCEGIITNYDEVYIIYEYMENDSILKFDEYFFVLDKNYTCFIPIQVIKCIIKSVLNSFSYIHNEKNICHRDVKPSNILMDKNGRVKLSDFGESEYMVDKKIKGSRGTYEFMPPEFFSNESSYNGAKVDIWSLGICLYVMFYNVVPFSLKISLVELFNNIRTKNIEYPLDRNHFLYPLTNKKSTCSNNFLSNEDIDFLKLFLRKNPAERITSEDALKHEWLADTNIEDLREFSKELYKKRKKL
Plasmodium falciparum protein kinase 6 (PK6, PF3D7_1337100), sequence (Q8IDW1 1-305): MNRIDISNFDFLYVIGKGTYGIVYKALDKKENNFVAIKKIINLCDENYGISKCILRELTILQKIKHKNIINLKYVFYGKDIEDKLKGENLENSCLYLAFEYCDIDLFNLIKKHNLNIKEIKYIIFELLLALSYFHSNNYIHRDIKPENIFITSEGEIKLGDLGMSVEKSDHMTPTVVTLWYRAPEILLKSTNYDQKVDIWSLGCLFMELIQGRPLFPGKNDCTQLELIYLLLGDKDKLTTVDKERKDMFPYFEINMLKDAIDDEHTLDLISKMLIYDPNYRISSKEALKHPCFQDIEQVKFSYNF
Calcium-dependent protein kinase 1 (Plasmodium falciparum (isolate 3D7)), sequence (P62344 whole entry, looked up): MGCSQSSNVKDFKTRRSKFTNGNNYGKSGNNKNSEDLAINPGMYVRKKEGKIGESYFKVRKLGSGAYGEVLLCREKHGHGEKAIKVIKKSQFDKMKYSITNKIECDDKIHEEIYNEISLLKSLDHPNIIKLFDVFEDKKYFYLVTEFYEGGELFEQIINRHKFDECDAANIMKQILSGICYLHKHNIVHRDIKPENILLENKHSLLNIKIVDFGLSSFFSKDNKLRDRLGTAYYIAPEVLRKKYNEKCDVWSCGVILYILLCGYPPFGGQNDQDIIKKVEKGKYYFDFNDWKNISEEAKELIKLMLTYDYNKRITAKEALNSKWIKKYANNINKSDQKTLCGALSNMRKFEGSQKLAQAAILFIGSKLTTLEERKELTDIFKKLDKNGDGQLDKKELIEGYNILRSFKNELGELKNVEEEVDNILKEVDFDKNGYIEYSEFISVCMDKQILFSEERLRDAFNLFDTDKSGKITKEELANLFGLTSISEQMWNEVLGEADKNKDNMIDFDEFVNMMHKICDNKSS
L-lactate dehydrogenase (Plasmodium falciparum (isolate CDC / Honduras)), sequence (Q27743 whole entry, looked up): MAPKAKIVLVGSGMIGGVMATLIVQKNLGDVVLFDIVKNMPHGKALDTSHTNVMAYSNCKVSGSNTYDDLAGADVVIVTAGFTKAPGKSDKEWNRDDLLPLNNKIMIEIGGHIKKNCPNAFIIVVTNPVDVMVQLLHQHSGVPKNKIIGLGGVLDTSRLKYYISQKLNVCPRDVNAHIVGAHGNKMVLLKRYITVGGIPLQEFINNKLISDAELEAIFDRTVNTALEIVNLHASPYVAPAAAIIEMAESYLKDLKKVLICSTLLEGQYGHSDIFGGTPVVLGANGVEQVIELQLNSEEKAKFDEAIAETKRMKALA

Row | Compound | growth inhibition [1] | inhibition [2] | inhibition [3] [%] | growth inhibition [4] | outcome [5] | outcome [6] | outcome [7] | outcome [8]
1 | CCCCSc1c(CNCCCCCCNCc2ccc3ccccc3c2SCCCC)ccc2ccccc12 | 62% (active) | 99% (active) | -9 | 93% (active) | inactive | inactive | inactive | inactive
2 | CS(=O)(=O)c1ccc(CNCc2cccc(-c3cccc(-c4nc5ccc(F)cc5[nH]4)c3)c2)cc1 | 84% (active) | 11% | -3 | 102% (active) | inactive | inactive | inactive | inactive
3 | c1ccc(COc2ccc(C3CCCCC3)cc2)nc1 | 1% | 0% | 0 | 99% (active) | inactive | inactive | inactive | inactive
4 | CCOC(=O)C(C)(C)Oc1ccc(C(=C2CC(C)(C)CC(C)(C)C2)c2ccc(O)cc2)cc1 | 78% (active) | -3% | 1 | 92% (active) | inactive | inactive | inactive | inactive
5 | CCNc1cc(C(=O)N[C@@H](Cc2ccc(F)c(F)c2)[C@H](O)CNCc2cccc(OC)c2)cc(N2CCCCS2(=O)=O)c1 | 85% (active) | 4% | -7 | 99% (active) | inactive | inactive | inactive | inactive
6 | Cc1ccccc1C1CCN(C2CCC(NC(=O)/C=C/c3cccc(F)c3)CC2)CC1 (stereo not given) | 38% | 46% | -3 | 84% (active) | inactive | inactive | inactive | inactive
7 | O=C(NC(Nc1ccc([N+](=O)[O-])cc1)C(Cl)(Cl)Cl)c1cccc(Cl)c1 (stereo not given) | 17% | -2% | 0 | 92% (active) | inactive | inactive | inactive | inactive
8 | COc1cc2c(cc1S(=O)(=O)c1ccc(NC(=O)c3cc4ccccc4s3)cc1)CCN(C)CC2 | 88% (active) | 21% | 2 | 100% (active) | inactive | inactive | inactive | inactive
9 | CC(C)C(C)(C#N)NC(=O)CSc1nc2ccc([N+](=O)[O-])cc2s1 (stereo not given) | 81% (active) | -11% | 3 | 95% (active) | inactive | inactive | inactive | inactive
10 | FC(F)(F)c1cccc(C=NNc2nc3ccccc3[nH]2)c1 | 99% (active) | 1% | 0 | 101% (active) | inactive | inactive | inactive | inactive
11 | CCCc1cn2c3c(cc(C(=O)N[C@@H](Cc4ccccc4)[C@H](O)CNC4CCCCC4)cc13)N(CC)S(=O)(=O)CC2 | 98% (active) | 2% | -2 | 98% (active) | inactive | inactive | inactive | inactive
12 | CNCCNCc1cccc(-c2ccc(-c3nc4ccc(C(F)(F)F)cc4[nH]3)cc2)c1 | 92% (active) | 21% | -5 | 100% (active) | inactive | inactive | inactive | inactive
13 | COc1ccc(-n2ccnc2SCC(=O)Nc2cc(C)ccc2C)c(OC)c1 | 93% (active) | 2% | -3 | 94% (active) | inactive | inactive | inactive | inactive
14 | COc1ccc2ncc(F)c(CCN3CCC(CNC(=O)C(=O)c4c[nH]c5ccccc45)CC3)c2n1 | 99% (active) | 48% | -6 | 103% (active) | inactive | inactive | inactive | inactive
15 | O=c1cc(NCCCNCc2cc(Cl)cc(Cl)c2OCc2ccccc2)[nH]c2ccccc12 | 50% (active) | -4% | -2 | 91% (active) | inactive | inactive | inactive | inactive
16 | COc1cccc(-c2ccc3ccnc(N)c3c2)c1 | 93% (active) | 40% | 0 | 101% (active) | inactive | inactive | inactive | inactive
17 | O=C(/C=C/c1ccc(Cl)c(Cl)c1)NC1CCC(CN2CCC(c3c[nH]c4ccncc34)CC2)CC1 (stereo not given) | 96% (active) | 16% | -1 | 100% (active) | inactive | inactive | inactive | inactive
18 | O=C(/C=C/c1ccc(Cl)c(Cl)c1)NC1CCN(Cc2ccc(O)cc2)CC1 | 43% | -1% | 3 | 103% (active) | inactive | inactive | inactive | inactive
19 | Cc1cc(OCc2ccncc2)cc2c1C(=O)CC(C)(C)O2 | 0% | -5% | -5 | 99% (active) | inactive | inactive | inactive | inactive
20 | COc1ccc(C(C(=O)NC2CCN(C[C@H](O)c3ccnc4ccc(OC)cc34)CC2)N2CCN(Cc3ccccc3)CC2)cc1 (stereo not given in full) | 72% (active) | 18% | -9 | 100% (active) | inactive | inactive | inactive | inactive

Row | Compound | growth inhibition [1] | inhibition [2] | inhibition [3] [%] | growth inhibition [4] | outcome [5] | outcome [6] | outcome [7] | outcome [8]
21 | CC(CCc1ccccc1)NCC(O)c1ccc2c(c1)S(=O)(=O)c1ccccc1N2 (stereo not given) | 4% | 17% | 0 | 95% (active) | inactive | inactive | inactive | inactive
22 | O=C(/C=C/c1ccc(Cl)c(Cl)c1)NC1CCN(CCCNC(=O)c2cccc(Cl)c2)CC1 | 28% | 36% | -2 | 100% (active) | inactive | inactive | inactive | inactive
23 | COc1ccc(Cl)cc1S(=O)(=O)Nc1cccc(CCN2CCC(N3CCCCC3)CC2)c1 | 9% | 33% | 4 | 101% (active) | inactive | inactive | inactive | inactive
24 | CC1(C)N=C(N)N=C(N)N1OCCCCOc1ccccc1 | 95% (active) | 60% (active) | -1 | 95% (active) | inactive | inactive | inactive | inactive
25 | Cc1cccc(C=NNc2cc(C)nc3ccc(F)cc23)n1 | 45% | 1% | 3 | 95% (active) | inactive | inactive | inactive | inactive
26 | Cn1ccnc1S(=O)(=O)CCNCc1ccc(-c2ccc3ncnc(Nc4ccc(OCc5cccc(F)c5)c(Cl)c4)c3c2)o1 | 94% (active) | -2% | -3 | 101% (active) | inactive | inactive | inactive | inactive
27 | COCc1cccc(-c2cc(-c3ccc(S(C)(=O)=O)cc3)cnc2N)c1 | 88% (active) | 10% | -2 | 98% (active) | inactive | inactive | inactive | inactive
28 | CCc1cc2c(N)nc(N)nc2nc1-c1ccccc1 | -1% | 18% | 6 | 91% (active) | inactive | inactive | inactive | inactive
29 | CCCCCN1CCCC1CNS(=O)(=O)c1ccc(C(=O)Nc2cccc(C(F)(F)F)c2)cc1 (stereo not given) | -1% | 16% | -4 | 95% (active) | inactive | inactive | inactive | inactive
30 | Cn1nc(-c2ccc(CN[C@@H]3CCc4ccc(O)cc43)cc2)c2cnc(NCCCN3CCCC3)nc21 | 61% (active) | 8% | 2 | 101% (active) | inactive | inactive | inactive | inactive
31 | CC(C)(C)c1ccc(NC(=O)c2cccc(CN3CCCN(Cc4ccc(F)cc4)CC3)c2)cc1 | 2% | 35% | 0 | 88% (active) | inactive | inactive | inactive | inactive
32 | O=C(Nc1cccc(C(F)(F)F)c1)N1CCOC(CCN2CCC3(CCc4ccccc43)CC2)(c2ccc(Cl)c(Cl)c2)C1 (stereo not given) | 70% (active) | 31% | 0 | 99% (active) | inactive | inactive | inactive | inactive
33 | Cc1sc2ccc(Cl)cc2c1S(=O)(=O)Nc1ccc2nccc(N3C[C@@H](C)N[C@@H](C)C3)c2c1 | 100% (active) | 17% | 0 | 100% (active) | inactive | inactive | inactive | inactive
34 | O=c1cc(N2CCCNCC2)c(Cl)nn1Cc1ccc(NS(=O)(=O)c2ccc(Oc3ccccc3)cc2)cc1 | -4% | 0% | -2 | 98% (active) | inactive | inactive | inactive | inactive
35 | COc1ccc(-c2cccc(NC(=O)c3cccc(Cl)c3)c2)cc1CN1CCNCC1 | 52% (active) | 29% | 9 | 101% (active) | inactive | inactive | inactive | inactive
36 | CCNc1cc(C(=O)N[C@@H](Cc2ccccc2)[C@H](O)CNCCc2ccccc2)cc(N2CCCC2=O)c1 | 46% | -4% | 2 | 92% (active) | inactive | inactive | inactive | inactive
37 | N#CC(c1ccc(Br)cc1)c1ccc2c(C(F)(F)F)cc(C(F)(F)F)nc2n1 (stereo not given) | 98% (active) | 75% (active) | -2 | 101% (active) | inactive | inactive | inactive | inactive
38 | COc1ccc(-c2cc(C(=O)N[C@@H](CC3CCCCC3)C(=O)NCCN3CCCCC3)ccc2O)cc1 | 72% (active) | 3% | 0 | 98% (active) | inactive | inactive | inactive | inactive
39 | NOCCCOc1ccc(Cl)cc1 | 0% | 12% | 0 | 98% (active) | inactive | inactive | inactive | inactive
40 | Cn1ncc2c3c(CCN4CCC(NCc5cc6c(cn5)OCCO6)CC4)c(Cl)cnc3ccc21 | 34% | 1% | 0 | 95% (active) | inactive | inactive | inactive | inactive
